S2 tox = Viability Counterscreen for Primary qHTS for Inhibitors of ATXN expression; actives 0.49% (n = 400,000); AID 651635, 2014; S2 cells (HEK-293 line with an ATXN2-luciferase reporter) viability, CellTiter-Fluor protease fluorescence, 24 h; Potency, µM (doses to about 56.7 µM), usual class: cytotoxic; note: nearly all actives have a fitted effect of over 40% in size
ATXN2 expr inh = Primary qHTS for Inhibitors of ATXN expression. HEK-293 ATXN2-luciferase reporter, luminescence, 24 h. Potency, µM (highest dose often 57 µM), inactives show top-dose activity change, negative = inhibition, usual class: inhibitors. actives 0.72% (n = 360,000). AID 1745845, 2022; note: % is set by controls: 0 for no effect and ±100 for the full control effect; nearly all actives have a fitted effect of over 55% in size
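qHTS (up to 57 uM final) was run with 24 h compound exposure of reporter cells at 37 °C. Each well was multiplexed: SteadyGlo luminescence measured ATXN2-luciferase expression after a fluorogenic Gly-Phe-AFC viability readout (25 uM final).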
TGFb inhibitor = qHTS for Inhibitors of TGF-b; HepG2 CAGA-GFP TGF-b/SMAD3 reporter, GFP fluorescence, 18 h; TGF-beta stimulated, 500 pg/mL final; Potency, µM (highest dose often 46.1 µM), for inactives: at the highest dose activity, negative = inhibition, usual class: inhibitors; actives 1.2% (n = 410,000); AID 588855, 2011; note: % is set by controls: 0 for no effect and ±100 for the full control effect; nearly all actives have a fitted effect of over 65% in size
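HEPG2 CAGA-GFP, 1000 cells/well; 2 h settle, 37 C; cpd via pin tool; TGF-b 500 pg/mL final; 18 h, 37 C; GFP imaging ex488/em500-530; %Activity normalised to -TGF-b and +DMSO controls; CRC fit, curve class.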
ALOX12 inh = Primary qHTS assay for inhibitors of human arachidonate 12S-lipoxygenase (ALOX12): Round 2 | AID 1671190, 2021 | purified 12hLO, xylenol orange hydroperoxide absorbance | actives 1.1% (n = 580,000) | Potency, µM (top dose mostly 108 µM), for inactives: top-dose activity change, negative = inhibition, actives largely listed as inhibitors; note: % is set by controls: 0 for no effect and ±100 for the full control effect
Target sequence (P18054 whole entry, looked up): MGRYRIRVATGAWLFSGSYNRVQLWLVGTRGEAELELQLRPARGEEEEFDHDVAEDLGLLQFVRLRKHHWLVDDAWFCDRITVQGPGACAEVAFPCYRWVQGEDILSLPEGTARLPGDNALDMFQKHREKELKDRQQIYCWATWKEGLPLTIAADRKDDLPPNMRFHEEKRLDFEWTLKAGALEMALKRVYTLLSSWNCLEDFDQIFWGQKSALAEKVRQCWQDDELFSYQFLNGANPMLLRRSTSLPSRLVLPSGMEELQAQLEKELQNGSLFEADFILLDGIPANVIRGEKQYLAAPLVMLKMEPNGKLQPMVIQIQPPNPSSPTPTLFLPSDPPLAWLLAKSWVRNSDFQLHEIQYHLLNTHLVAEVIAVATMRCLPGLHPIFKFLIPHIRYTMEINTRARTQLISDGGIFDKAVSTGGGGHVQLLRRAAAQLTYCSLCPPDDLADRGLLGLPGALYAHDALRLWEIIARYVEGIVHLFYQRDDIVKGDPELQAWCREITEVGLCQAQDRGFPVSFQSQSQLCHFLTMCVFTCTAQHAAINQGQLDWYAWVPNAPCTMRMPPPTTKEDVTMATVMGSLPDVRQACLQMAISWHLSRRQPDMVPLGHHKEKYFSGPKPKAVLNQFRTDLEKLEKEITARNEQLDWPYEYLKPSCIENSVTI
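Purified human 12hLO at 150 nM in 25 mM Hepes, 0.01% Triton X-100, pH 7.0, preincubated 15 min at room temperature with compound. Reaction started with 40 uM arachidonic acid, 30 min at room temperature. Hydroperoxide measured by Fe-xylenol orange, 573/405 nm absorbance ratio.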
HepG2 tox = qHTS for Inhibitors of TGF-b: Cytotox Counterscreen. Potency, µM (series often up to 46.1 µM), for inactives: top-dose activity change, negative = cytotoxicity, actives largely listed as cytotoxic. HepG2 CAGA-GFP viability, ATP luminescence, 18 h. actives 0.76% (n = 410,000). AID 588856, 2011
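CellTiter-Glo luminescence gave cytotoxicity after 18 hours at 37 degrees C. The cells were HepG2 CAGA-GFP in 1% FBS DMEM, stimulated with 500 pg/mL TGF-beta after compound addition. %Activity was normalised to no-cell wells (complete cell-killing) and DMSO (no toxicity), and curves were fitted and classified.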
Active calls of the source: *; i = inactive; ? = inconclusive; / = no result given; ! = not active in a repeat; [ ] = another dose, or the depositor's remark. Compounds with a hit are over-represented: about 2.7% of the library has one in this group of screens. Calls come from the whole dose curve; as a rule, active = well fitted curve in the direction sought with a large enough effect; inconclusive = small, poorly fitted or top-dose-only effect, or another doubt; inactive = no such curve, though single readings can be large; an effect the other way counts as inactive or inconclusive. Potency is the fitted concentration of half-maximal effect.

SMILES	S2 tox	ATXN2 expr inh	TGFb inhibitor	ALOX12 inh	HepG2 tox
Cc1nc(SCC(=O)Nc2ccc(Cl)cc2)c(C#N)c2c1CCCC2	/	/	/	0%	/
S=C1NC2=C(CCc3ccccc32)C(c2ccccc2)N1 (stereo not given)	/	/	/	16µM*	/
CC1CCN(C(=O)CN2CCCC(c3nc4ccccc4o3)C2)CC1 (stereo not given)	/	/	/	39%	/
COc1cc(/C=C/c2nc(C#N)c(NCCCn3ccnc3)o2)cc(OC)c1OC	/	/	/	18%	/
N#Cc1nc(-c2ccc(COc3ccc(Cl)cc3)o2)oc1N1CCC(C(N)=O)CC1	?	20µM*	?	-8%	-19%
Cc1ccc(CN2CCc3nc(C(C)C)nc(-c4ccc(O)cc4)c3CC2)cc1	/	/	/	45µM*	/
O=C(Nc1ccc(N2CCC(N3CCCCC3)CC2)c(C(=O)O)c1)c1ccc(Br)cc1	i	14%	-6%	?	-2%
CCCC(=O)NC(c1ccc(OC)cc1)c1ccc2cccnc2c1O (stereo not given)	/	1.9µM*	?	-17%	-9%
Cc1ccc(C(=O)CC2(O)C(=O)N(CCc3ccccc3)c3ccc(Cl)cc32)cc1 (stereo not given)	?	?	18µM*	?	11µM*
C/C=C1\COC(C(=O)NCc2ccccc2)(C(F)(F)F)C=C1C=C(C)C (stereo not given)	i	6%	11µM*!	16%	-15%
CCOc1ccc(Oc2ccccc2NC(=O)c2ccoc2)cc1	/	/	/	-11%	/
COc1ccc(Cc2c(-c3ccccc3)nc3ccc(Cl)cn23)c(C)c1	?	7%	?	?	-13%
COc1cccc(-c2nccc3c(=O)cc(N4CCOCC4)oc23)c1	/	/	/	45µM*	/
O=C(Nc1cc(Cl)ccc1O)C1CC(c2c(F)cccc2Cl)=NO1 (stereo not given)	i	-3%	-27%	?	1%
CCOC(=O)c1sc(NC(=O)CSc2n[nH]c(-c3ccncc3)n2)c(C#N)c1C	i	-10%	?	0%[57.4 µM]	-41%
O=C1N[C@@H](Cc2ccccc2)COC(=O)[C@@H](Cc2ccc(F)cc2)CC/C=C/C[C@H]1CC(=O)N(CCO)Cc1ccccc1	22µM*	?	?	?	-17%
CCCCCC(=O)Nc1nc(C)c(-c2csc(Nc3ccccc3OC)n2)s1	?	-1%	-19%	-29%	-4%
Cn1c2c(c(=O)n(C)c1=O)C(C(F)(F)F)(C(F)(F)F)N=C(c1ccc(Cl)cc1)N2	?	?	1.8µM*	/	-24%
CN(Cc1cc(C[C@H]2CNCC[C@H]2CC(=O)N2CCN(c3ccccc3)CC2)no1)c1ccccc1	/	/	/	23%	/
NNC(=S)Nc1ccc(Br)cc1	/	/	/	7.1µM*	/
CC[C@]12c3[nH]c4ccc(Cl)cc4c3CCN1C(=O)[C@@H](CC(=O)NCCC1=CCCCC1)C[C@@H]2C(=O)N1CCN(C(=O)c2ccco2)CC1	/	?	?	25µM*	22%
CCc1c(C2(O)CCCCC2)[nH]c2cc(C(F)(F)F)ccc12	32µM*	?	?	/	14µM*
Nc1ncc([N+](=O)[O-])c(N2CCCCCC2)n1	i	5%	-12%	14%	7.1µM*
Cc1cccc2sc(N(Cc3cccnc3)C(=O)C3CCCCC3)nc12	/	/	10µM*	-30%	-41%
CN(C)CCN1C(=O)C(O)=C(C(=O)c2cc3ccccc3o2)C1c1ccc(OCc2ccccc2)cc1 (stereo not given)	/	/	/	25µM*	/
SMILES	S2 tox	ATXN2 expr inh	TGFb inhibitor	ALOX12 inh	HepG2 tox
CC(C)C[C@H]1CN([C@@H](Cc2ccccc2)CN2CCC[C@@H]2CN2C(=O)C(=O)NC[C@@H]2Cc2ccccc2)C(=O)C(=O)N1CCc1ccccc1	25µM*	?	?	0%	-91%
COc1ccc(OC)c(NC(=O)CN2C(=O)NC(c3ccc(Cl)cc3)C3=C2COC3=O)c1 (stereo not given)	/	/	/	9%	/
C[N+](C)(C)CCSSCC[N+](C)(C)C	/	/	/	4µM*	/
COc1ccc(C2=NN3C(=O)c4ccccc4C3C2)cc1 (stereo not given)	/	/	/	23%	/
CCN(CC)c1ccc(/C=C/c2nccc3ccccc23)cc1	/	/	162%	/	-55%
COc1ccc(NC(=O)c2n[nH]c3ccccc23)cc1S(=O)(=O)Nc1ccccc1Cl	/	/	/	5%	/
Cc1cccc(/C=N/Nc2cc(N3CCOCC3)nc(N3CCOCC3)n2)c1	i	-39%	12%	0%	-43%
C=CC[n+]1c(-c2ccc(Cl)cc2Cl)csc1Nc1c(C)n(C)n(-c2ccccc2)c1=O	?	-15%	?	?	0%
Cc1cc(C)cc(OCC(=O)N2N=C(c3cccnc3)CC2(O)C(F)(F)F)c1 (stereo not given)	i	-7%	?	-11%	-35%
CCCCCCCCOc1ccc(C(=O)Oc2ccc(C#N)cc2)cc1	/	/	/	4%	/
CSc1ccc(CNC(=O)c2cc3c(N(C)Cc4ccccc4)nc(C)cn3n2)cc1	/	/	/	33%	/
Cc1ccc(S(=O)(=O)/N=C(/Nc2ccc([N+](=O)[O-])cc2)c2ccccc2)cc1	i	-10%	-15%	45µM*	-26%
c1ccc(Cc2nn3c(Cn4nnc5ccccc54)nnc3s2)cc1	i	30%	?	56µM*	-3%
CCOC(=O)C1CCN(C(c2ccccc2)c2c(O)cc(C)n(Cc3ccccc3)c2=O)CC1 (stereo not given)	/	/	/	-5%	/
Cc1ccc(C)c(NC(=O)CSc2n[nH]c(-c3ccccn3)n2)c1	?	18µM*	-21%	0%	-4%
O=C(O)Cn1ccc2cc(OCc3cccc(-c4ccc(F)c(Cl)c4)c3)cnc21	/	/	/	50µM*	/
C=CCSc1nnc(NC(=O)c2cc(=O)c3cc(CC)ccc3o2)s1	/	/	/	14%	/
CCCCCCCCCCOC(=O)Cn1c(COc2ccc(OC)cc2)[n+](C)c2ccccc21	?	?	10µM*	/	11µM*!
COc1ccc(Cc2c(-c3ccc(F)cc3)nc3ccc(Cl)cn23)c(C)c1	?	19%	?	28µM*	-12%
Oc1ccc(-c2cnc3ccccc3n2)cc1	/	67%	-4%	46%	-13%
O=C(Nc1nc2ccc(F)cc2s1)c1nc(S(=O)(=O)Cc2ccccc2F)ncc1Cl	11µM*	25µM*	6.3µM*	-20%	7.1µM*
CCN(CC)C(=O)[C@H]1C[C@H](CC(=O)NCCCN(C)C)C(=O)N2CCc3c([nH]c4ccc(Cl)cc34)[C@]12C	i	0%	?	-6%	-42%
CCOc1ccc(Nc2nc(N)nc(CCl)n2)cc1	?	?	11µM*	146%	-61%
C=CCc1ccccc1OCC(=O)N/N=C/c1ccc(OC(C)=O)cc1OC(C)=O	i	22µM*	2%	0%	-3%
CN1CCN(CCCNC(=O)C2CCc3sc(C(=O)N4CCCCCC4)cc3C2)CC1 (stereo not given)	/	/	/	8%	/
Nc1[nH]nc2nc3ccccc3cc12	?	-7%	-14%	0%	-27%
Cc1ccc(S(=O)(=O)Nc2ccc3c(c2)CCC3)cc1	i	?	-12%	-18%	-19%
